Among the data in PubChem BioAssay (Tox21) are Potency values, retold here.

Each structure is given as a SMILES string. Values joined by “and” are separate entries in the source; they are usually repeats but may differ in a detail not shown here. Equal values may be shown once. Inconclusive results are not listed. More than one record can exist for a structure, and the calls need not agree. Active and inactive are the calls of the source. Unless noted, calls follow the shape of the dose curve; as a rule, active = well fitted curve in the direction sought with a large enough effect in the repeat runs; inconclusive = weak or mixed curves; inactive = no such curve, though single readings can be large; an effect the other way counts as inactive or inconclusive.

Experiment [1] can be described thus: qHTS assay to identify small molecule antagonists of the thyroid receptor (TR) signaling pathway - cell viability counter screen (AID 743064). Also: nearly all actives have a fitted effect of over 50% in size. Also: potency is read from the fitted curve at half-maximal effect. Put shortly: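 In-well cytotoxicity read by CellTiter-Fluor (30 min, 37 C) following 23.5 h exposure of GH3 cells bearing a TRE-luciferase sensor. Compounds were added alongside 1 nM (final) T3 to drive TR transactivation.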

Experiment [2] is described as follows: qHTS assay to identify small molecule antagonists of the thyroid receptor (TR) signaling pathway (AID 743065). Also: nearly all actives have a fitted effect of over 55% in size. Also: potency is read from the fitted curve at half-maximal effect. The method, boiled down:
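GH3.TRE-Luc rat pituitary cells (two TREs driving luciferase) were dosed with compound, then stimulated with 1 nM T3 (final) for 23.5 h at 37 C. ONE-Glo luminescence was the read-out, with CellTiter-Fluor fluorescence as the cytotoxicity counter-screen.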
(In general: In qHTS, concentration-response curves come from the screen itself.)

Experiment [3] can be described thus: qHTS assay to identify small molecule antagonists of the estrogen receptor alpha (ER-alpha) signaling pathway - cell viability counter screen (AID 743074; calls by dose curve;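 also: HEK293 cells carrying ER-alpha-UAS-bla reporter stimulated with 17beta-estradiol; nearly all actives have a fitted effect of over 45% in size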; also: potency is read from the fitted curve at half-maximal effect).
Experiment [4] can be described thus: qHTS assay to identify small molecule antagonists of the estrogen receptor alpha (ER-alpha) signaling pathway using the BG1 cell line - cell viability counter screen (AID 743081).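 Also: compound given together with 17beta-estradiol as the ER stimulus; nearly all actives have a fitted effect of over 45% in size.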 Also: potency is read from the fitted curve at half-maximal effect.
For experiment [5], the system named is thyroid hormone receptor (rat, GH3 cells). The experiment in a line: qHTS assay to identify small molecule agonists of the thyroid receptor (TR) signaling pathway (AID 743066; calls by dose curve).
In the next experiment the target is Aromatase (Homo sapiens) (UniProt P11511). As to the kind of experiment: qHTS assay to identify aromatase inhibitors (AID 743083). Also: nearly all actives have a fitted effect of over 55% in size. Also: potency is read from the fitted curve at half-maximal effect.
Sequence of Aromatase (Homo sapiens) (P11511 whole entry, looked up): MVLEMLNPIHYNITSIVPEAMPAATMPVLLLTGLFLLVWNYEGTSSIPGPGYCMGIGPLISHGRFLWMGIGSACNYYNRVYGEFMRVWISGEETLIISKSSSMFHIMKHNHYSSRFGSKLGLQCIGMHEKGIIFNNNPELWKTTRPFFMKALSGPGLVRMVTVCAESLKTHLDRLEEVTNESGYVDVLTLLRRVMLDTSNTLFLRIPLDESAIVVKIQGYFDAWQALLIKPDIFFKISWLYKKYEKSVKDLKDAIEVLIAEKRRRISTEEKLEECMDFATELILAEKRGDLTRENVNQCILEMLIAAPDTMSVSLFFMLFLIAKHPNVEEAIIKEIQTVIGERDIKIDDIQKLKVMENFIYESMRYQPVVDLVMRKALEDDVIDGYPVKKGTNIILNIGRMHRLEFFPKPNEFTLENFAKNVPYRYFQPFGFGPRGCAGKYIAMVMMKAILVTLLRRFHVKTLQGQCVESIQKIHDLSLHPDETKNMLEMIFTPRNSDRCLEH
In experiment [6] the target is Estrogen receptor (Homo sapiens) (UniProt P03372). As to the kind of experiment: qHTS assay to identify small molecule agonists of the estrogen receptor alpha (ER-alpha) signaling pathway (AID 743075; calls by dose curve;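 also: HEK293 GripTite cells with ER-alpha and UAS-driven beta-lactamase reporter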).
Sequence of Estrogen receptor (Homo sapiens) (P03372 whole entry, looked up): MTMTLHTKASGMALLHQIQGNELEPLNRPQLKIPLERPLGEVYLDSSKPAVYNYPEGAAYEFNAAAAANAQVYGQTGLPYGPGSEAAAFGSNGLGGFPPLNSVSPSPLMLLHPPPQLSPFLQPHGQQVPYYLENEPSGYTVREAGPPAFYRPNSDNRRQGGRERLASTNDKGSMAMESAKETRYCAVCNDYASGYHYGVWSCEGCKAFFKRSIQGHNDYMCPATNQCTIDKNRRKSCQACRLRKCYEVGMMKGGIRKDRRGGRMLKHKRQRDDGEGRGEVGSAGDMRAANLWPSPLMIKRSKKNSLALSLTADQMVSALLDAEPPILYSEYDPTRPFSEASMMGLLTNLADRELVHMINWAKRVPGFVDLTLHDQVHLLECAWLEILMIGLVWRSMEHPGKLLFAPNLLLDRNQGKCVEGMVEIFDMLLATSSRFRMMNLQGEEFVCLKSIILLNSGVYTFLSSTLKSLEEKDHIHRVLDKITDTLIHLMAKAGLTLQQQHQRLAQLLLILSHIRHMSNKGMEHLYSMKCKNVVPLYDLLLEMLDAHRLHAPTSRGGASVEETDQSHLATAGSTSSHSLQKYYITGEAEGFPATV
For experiment [7] the target is unchanged. The experiment in a line: qHTS assay to identify small molecule agonists of the estrogen receptor alpha (ER-alpha) signaling pathway using the BG1 cell line (AID 743079). Also: nearly all actives have a fitted effect of over 20% in size.
Experiment [8] is described as follows: qHTS assay to identify small molecule antagonists of the estrogen receptor alpha (ER-alpha) signaling pathway using the BG1 cell line (AID 743080; calls by dose curve;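 also: BG1 cells stimulated with 17beta-estradiol alongside compound; nearly all actives have a fitted effect of over 25% in size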; also: potency is read from the fitted curve at half-maximal effect). The method, boiled down: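 Readout is ONE-Glo luminescence, taken 30 min at room temperature after reagent addition, preceded by a CellTiter-Fluor viability read; BG1-Luc-4E2 cells had received compound and 17beta-estradiol for 21.5 h at 37 C.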

The target in experiment [9] is Estrogen receptor (Homo sapiens) (UniProt P03372). The experiment in a line: qHTS assay to identify small molecule antagonists of the estrogen receptor alpha (ER-alpha) signaling pathway (AID 743069; active = well fitted curve in the direction sought with a large enough effect in the signal ratio in the repeat runs, not every such curve was filed as active; the % refers to the signal ratio). Put shortly: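 Beta-lactamase FRET fluorescence is read after 2 hr at room temperature with LiveBLAzer B/G substrate. Before that, ER-alpha-bla HEK293 cells sit 4 hr after plating, then receive compound plus 17beta-estradiol and incubate 18 hr at 37C.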

Turning to `CC(C)(C)CC(C)(C)c1ccc(O)cc1`, the Potency in experiment [1] is 23.7 µM (active) and 25 µM (active); in [2] it was 26.6 µM (active) and 21.7 µM (active); in experiment [3], 43.6 µM (active). Further, the Potency entry in experiment [4] is “inactive”.

For the compound `O=C(O)CCCOc1ccc(Cl)cc1Cl`, the Potency result (in experiment [1]; in experiment [2]; in experiment [5]; in [3]; in experiment [4]; in the experiment with Aromatase (Homo sapiens)) was “inactive” each time.

Take `CN1C[C@H](C(=O)N[C@]2(C)O[C@@]3(O)[C@@H]4CCCN4C(=O)[C@H](Cc4ccccc4)N3C2=O)C=C2c3cccc4[nH]cc(c34)C[C@H]21`: the Potency entry in [1], in experiment [5], in experiment [3], in experiment [6], in [7] and in experiment [8] was “inactive” throughout. For the same compound, the Potency result in the experiment with Aromatase (Homo sapiens) is “inactive”. For the same compound, in experiment [4], the Potency was 16.8 µM (active) and 27.4 µM (active).

As to `O=C(O)COc1cc(Cl)c(Cl)cc1Cl`, the Potency entry (in experiment [1]; in experiment [5]; in experiment [4]; with Aromatase (Homo sapiens)) was “inactive” throughout. Also, the Potency in experiment [2] is 54.5 µM (active).

As to `COc1ccccc1N1CCNCC1`, the Potency entry (in experiment [1]; in experiment [2]; in experiment [5]; in experiment [3]; in experiment [4]; in the experiment with Aromatase (Homo sapiens)) was “inactive” each time.

Consider `C[C@H]1[C@@H]2Cc3ccc(O)cc3[C@@]1(C)CCN2C`, for which the Potency entry in [1] and in experiment [5] was “inactive” each time.

Regarding `CCCCNC(=O)OCC#CI`, the Potency in experiment [1] was 6.82 µM (active) and 4.33 µM (active); in experiment [2] it was 9.64 µM (active) and 4.86 µM (active); in experiment [8], 60.8 µM (active) and 68.6 µM (active); with Aromatase (Homo sapiens), 4.83 µM (active) and 13.7 µM (active). The Potency result in experiment [5], in [6] and in experiment [4] was “inactive” in each case.

Turning to `O=C(N[C@H]1CN2CCC1CC2)c1ccc2c(c1)OCCO2`, the Potency result (in experiment [1]; in [2]; in experiment [5]; in experiment [3]; in experiment [4]; with Aromatase (Homo sapiens)) was “inactive” each time.

Take `CCCCCCCCn1sccc1=O`: the Potency in [1] was 6.13 µM (active) and 5.09 µM (active); in experiment [2], 4.87 µM (active) and 3.6 µM (active); in experiment [3], 55.1 µM (active) and 51.3 µM (active); with Aromatase (Homo sapiens), 10.9 µM (active) and 32.1 µM (active). The Potency result in experiment [8] and in experiment [4] was “inactive” each time.

On to `CC(C)CCCCCCCOC(=O)c1ccccc1C(=O)OCCCCCCCC(C)C`, for which the Potency entry (in experiment [1]; in experiment [2]; in experiment [3]; in experiment [4]; in the experiment with Aromatase (Homo sapiens)) was “inactive” in each case.

Consider `O=C(O)C(O)C(O)C(=O)O` (configuration not stated), for which the Potency result in [1], in experiment [5], in experiment [9], in [3], in experiment [6] and in [7] was “inactive” in each case. In addition, the Potency entry (in experiment [8]; in experiment [4]; in the experiment with Aromatase (Homo sapiens)) was “inactive” in each case.

Take `CCCC[P+](CC)(CCCC)CCCC` (tested in a mixture with another compound): the Potency entry (in experiment [1]; in [2]; in experiment [5]; in experiment [3]; in experiment [4]; in the experiment with Aromatase (Homo sapiens)) was “inactive” throughout.

For `FC(F)OC(F)(F)C(F)Cl` (configuration not stated), the Potency entry (in experiment [1]; in experiment [2]; in [5]; in experiment [3]; in [4]; in the experiment with Aromatase (Homo sapiens)) was “inactive” throughout.

For the compound `CN(C)C(=O)Nc1cccc(OC(=O)NC(C)(C)C)c1`, the Potency entry in experiment [1], in experiment [5], in experiment [9], in experiment [3], in experiment [6] and in [7] was “inactive” each time. Moreover, the Potency entry (in [8]; in [4]; with Aromatase (Homo sapiens)) was “inactive” throughout.

With `c1ccc2c(c1)-c1cccc3cccc-2c13`, the Potency result (in [1]; in experiment [2]; in experiment [5]; in experiment [3]; in experiment [4]; in the experiment with Aromatase (Homo sapiens)) was “inactive” throughout.

In the case of `O=C(NCNC(=O)NC1C(=O)NC(=O)N1CO)NC1C(=O)NC(=O)N1CO` (configuration not stated), the Potency entry (in experiment [1]; in [2]; in experiment [5]; in experiment [3]; in experiment [4]; with Aromatase (Homo sapiens)) was “inactive” each time.

Turning to `COC1=CC(=O)O[C@@H](/C=C/c2ccc3c(c2)OCO3)C1`, the Potency entry (in experiment [1]; in [5]; in [4]; with Aromatase (Homo sapiens)) was “inactive” each time. In [2], the Potency is 0.0585 µM (active).

On to `C=CCSSCC=C`, for which the Potency entry (in experiment [1]; in [2]; in [5]; in experiment [3]; in experiment [4]; in the experiment with Aromatase (Homo sapiens)) was “inactive” each time.

As for `O=C1CC[C@@]2(O)[C@H]3Cc4ccc(O)c5c4[C@@]2(CCN3CC2CC2)[C@H]1O5`, the Potency result (in [1]; in experiment [2]; in experiment [5]; in experiment [3]; in [4]; with Aromatase (Homo sapiens)) was “inactive” in each case.

Take `C[C@@H]1C[C@@H]([C@H](O)CC2CC(=O)NC(=O)C2)C(=O)[C@@H](C)C1`: the Potency in [1] was 237 nM (active); in [2], 66.8 nM (active) and 60.8 nM (active); in the experiment with Aromatase (Homo sapiens) it was 750 nM (active) and 383 nM (active). The Potency entry in experiment [5] and in experiment [4] was “inactive” throughout.

For the compound `C[C@]12CC[C@H]3[C@@H](CCC4=CC(=O)CC[C@@H]43)[C@@H]1CC[C@@H]2OC(=O)CCc1ccccc1`, the Potency result in experiment [1], in experiment [5] and in experiment [3] was “inactive” each time.

In the case of `OCCCl`, the Potency result (in experiment [1]; in [2]; in experiment [5]; in [3]; in experiment [4]; with Aromatase (Homo sapiens)) was “inactive” in each case.

With `CCCCCl`, the Potency result (in [1]; in [2]; in experiment [5]; in experiment [3]; in [4]; with Aromatase (Homo sapiens)) was “inactive” in each case.

Take `Cc1ccccc1`: the Potency entry (in experiment [1]; in experiment [2]; in experiment [5]; in experiment [3]; in experiment [4]; in the experiment with Aromatase (Homo sapiens)) was “inactive” each time.

As to `O=C1c2ccccc2C(=O)N1SC(Cl)(Cl)Cl`, the Potency in experiment [1] is 4.27 µM (active) and 2.17 µM (active); in experiment [2], 2.4 µM (active) and 1.54 µM (active); in [3], 21.6 µM (active) and inactive; with Aromatase (Homo sapiens), 3.02 µM (active) and 4.86 µM (active). Further, in experiment [6], the Potency entry was “inactive”.

As for `C[Si](Cn1cncn1)(c1ccc(F)cc1)c1ccc(F)cc1`, the Potency was 63100 nM (active) in [1]; 28.2 µM (active) and 54.5 µM (active) in experiment [2]; 316 nM (active) and 545 nM (active) with Aromatase (Homo sapiens). The Potency result in [5], in [3] and in [4] was “inactive” each time.

Turning to `CCOC(=O)C1OC1(C)c1ccccc1` (configuration not stated), the Potency entry (in experiment [1]; in [2]; in [5]; in experiment [3]; in experiment [4]; with Aromatase (Homo sapiens)) was “inactive” in each case.
